Ten compounds from PubChem BioAssay (NCI) can be followed below.

Experiment [1] is described as follows: NCI Yeast Anticancer Drug Screen. Data for the rad50 strain (AID 155).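 Further: 0% = growth of vehicle-only cultures of the same strain.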 To be noted: S. cerevisiae rad50 strain growth inhibition, hits give high values. The essentials: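 Growth of the mutant yeast was measured after compound exposure and referenced to vehicle-treated cultures.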
A short description of experiment [2]: NCI Yeast Anticancer Drug Screen. Data for the mec2-1 strain (AID 157). Particulars: S. cerevisiae mec2-1 strain, hits give high values. The essentials: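 Using mec2-1 yeast: add compound, measure growth, express inhibition versus vehicle-treated cultures.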
Experiment [3] in a line: NCI Yeast Anticancer Drug Screen. Data for the sgs1 mgt1 strain (AID 161).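 Further: 0% = growth of cultures given vehicle only.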 Particulars: S. cerevisiae sgs1 mgt1 strain, hits give high values. The essentials:
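This yeast growth screen uses a strain with defined DNA-repair lesions; compound-treated growth is compared with vehicle-treated growth.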

A short description of experiment [4]: NCI Yeast Anticancer Drug Screen. Data for the cln2 rad14 strain (AID 165).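 Further: 0% = growth equal to vehicle treated cultures.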 To be noted: S. cerevisiae cln2 rad14 strain, hits give high values. In outline: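 Yeast strain cln2 rad14, bearing defects in cell cycle control and DNA repair, serves as the test system; values reflect growth inhibition compared with vehicle.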
The nature of experiment [5]: NCI Yeast Anticancer Drug Screen. Data for the bub3 strain (AID 167). Particulars: S. cerevisiae bub3 mutant strain, hits give high values. The essentials: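 Whole-cell yeast assay. The mutant strain was incubated with compounds, and growth inhibition was determined by comparison with vehicle-treated cells.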
The nature of experiment [6]: NCI Yeast Anticancer Drug Screen. Data for the mlh1 rad18 strain (AID 175). Particulars: S. cerevisiae mlh1 rad18 strain growth inhibition, hits give high values. The essentials:
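Steps: expose repair-defective yeast to compound; measure growth; express inhibition against vehicle-treated controls.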

The mark [7] stands for this setting: at 5.0 µM (retest, dose inferred, filed as 0.5).
Where [8] appears, read: at 50.0 µM (retest, dose inferred, filed as 5.0).

The panel holds about 79,000 compounds, 15% with a hit somewhere; the sample as a whole holds those more often. Unmarked numbers belong to inactive results. Calls of active or inactive are those of the source. No stated cut-off is given here; in the data, active means growth inhibition above about 70%; inactive means the rest.

`CN(C)CCNC(=O)C(c1ccccc1)c1ccccc1`: the growth inhibition in experiment [1] (setting [7]) is 31%; in experiment [1] (setting [8]), 13%; in experiment [1] (at 50.0 µM) it was 63.1%; in experiment [2] (setting [7]), 2%; in experiment [2] (setting [8]), -4%; in experiment [2] (at 50.0 µM) it was 94.7% (active). Further, the growth inhibition is 6% in experiment [3] (setting [7]); -25% in experiment [3] (setting [8]); 12.8% in experiment [3] (at 50.0 µM); -1% in experiment [4] (setting [7]); -3% in experiment [4] (setting [8]); 96.2% (active) in experiment [4] (at 50.0 µM). The growth inhibition was -1% in experiment [5] (setting [7]); -11% in experiment [5] (setting [8]); 98% (active) in experiment [5] (at 50.0 µM); 30% in experiment [6] (setting [7]); 11% in experiment [6] (setting [8]); 98.5% (active) in experiment [6] (at 50.0 µM).
With `CCN(CC)C(=S)N/N=C/c1cc(OC)ccc1O`, the growth inhibition in experiment [1] (setting [7]) was -15%; in experiment [1] (setting [8]) it was 65%; in experiment [1] (at 50.0 µM), 69.9%; in experiment [2] (setting [7]), -43%; in experiment [2] (setting [8]), 93% (active); in experiment [2] (at 50.0 µM), 73.2% (active). In addition, the growth inhibition was -33% in experiment [3] (setting [7]); 95% (active) in experiment [3] (setting [8]); 62.4% in experiment [3] (at 50.0 µM); -6% in experiment [4] (setting [7]); 62% in experiment [4] (setting [8]); 53.5% in experiment [4] (at 50.0 µM). Also, the growth inhibition in experiment [5] (setting [7]) was -38%; in experiment [5] (setting [8]) it was 84% (active); in experiment [5] (at 50.0 µM), 61.5%; in experiment [6] (setting [7]), -30%; in experiment [6] (setting [8]) it was 78% (active); in experiment [6] (at 50.0 µM), 26.6%.
As for `Cc1ccccc1N1C(=O)c2ccccc2C1=O`, the growth inhibition was 1% in experiment [1] (setting [7]); 8% in experiment [1] (setting [8]); 61.1% in experiment [1] (at 50.0 µM); -6% in experiment [2] (setting [7]); 11% in experiment [2] (setting [8]); 98.8% (active) in experiment [2] (at 50.0 µM). The growth inhibition in experiment [3] (setting [7]) is 1%; in experiment [3] (setting [8]), 7%; in experiment [3] (at 50.0 µM) it was 90.1% (active); in experiment [4] (setting [7]), 6%; in experiment [4] (setting [8]) it was 9%; in experiment [4] (at 50.0 µM) it was 83.3% (active). Besides, the growth inhibition in experiment [5] (setting [7]) was 1%; in experiment [5] (setting [8]), 16%; in experiment [5] (at 50.0 µM), 98.2% (active); in experiment [6] (setting [7]) it was 0%; in experiment [6] (setting [8]), 8%; in experiment [6] (at 50.0 µM), 84% (active).
Turning to `O=C1CCCCCCC2=C1C(Sc1ccccc1)CC2` (stereo not given), the growth inhibition in experiment [1] (setting [7]) was -27%; in experiment [1] (setting [8]), 34%; in experiment [1] (at 50.0 µM), 78.8% (active); in experiment [2] (setting [7]), -6%; in experiment [2] (setting [8]), 25%; in experiment [2] (at 50.0 µM), 52.4%. Also, the growth inhibition is -16% in experiment [3] (setting [7]); 35% in experiment [3] (setting [8]); 75.2% (active) in experiment [3] (at 50.0 µM); 13% in experiment [4] (setting [7]); 28% in experiment [4] (setting [8]); 45.6% in experiment [4] (at 50.0 µM). The growth inhibition is 3% in experiment [5] (setting [7]); 69% in experiment [5] (setting [8]); 60.1% in experiment [5] (at 50.0 µM); -13% in experiment [6] (setting [7]); 80% (active) in experiment [6] (setting [8]); 54.1% in experiment [6] (at 50.0 µM).
For the compound `Cc1nc2c(nc1C)C(=O)C1=C(C2=O)C2C=CC1CC2`, the growth inhibition is 0% in experiment [1] (setting [7]); 87% (active) in experiment [1] (setting [8]); 89.8% (active) in experiment [1] (at 50.0 µM); -2% in experiment [2] (setting [7]); 90% (active) in experiment [2] (setting [8]); 74.6% (active) in experiment [2] (at 50.0 µM). Besides, the growth inhibition in experiment [3] (setting [7]) is 2%; in experiment [3] (setting [8]), 94% (active); in experiment [3] (at 50.0 µM), 94.7% (active); in experiment [4] (setting [7]) it was -3%; in experiment [4] (setting [8]), 68%; in experiment [4] (at 50.0 µM), 57%. Also, the growth inhibition is 24% in experiment [5] (setting [7]); 94% (active) in experiment [5] (setting [8]); 93.5% (active) in experiment [5] (at 50.0 µM); 2% in experiment [6] (setting [7]); 93% (active) in experiment [6] (setting [8]); 91.8% (active) in experiment [6] (at 50.0 µM).
As to `OCCc1c2ccccc2cc2ccccc12`, the growth inhibition is -135% in experiment [1] (setting [7]); -50% in experiment [1] (setting [8]); 41.5% in experiment [1] (at 50.0 µM); -44% in experiment [2] (setting [7]); -41% in experiment [2] (setting [8]); 10.6% in experiment [2] (at 50.0 µM). Further, the growth inhibition in experiment [3] (setting [7]) was -61%; in experiment [3] (setting [8]), -36%; in experiment [3] (at 50.0 µM), 11.7%; in experiment [4] (setting [7]), -52%; in experiment [4] (setting [8]), -48%; in experiment [4] (at 50.0 µM) it was 11.8%. Besides, the growth inhibition was -60% in experiment [5] (setting [7]); -43% in experiment [5] (setting [8]); 3.35% in experiment [5] (at 50.0 µM); -127% in experiment [6] (setting [7]); -74% in experiment [6] (setting [8]); 59.8% in experiment [6] (at 50.0 µM).
`C[CH2][Sn]([CH2]C)([O]C(=O)c1ccccc1OC)[O][Sn]([CH2]C)([CH2]C)[O]C(=O)c1ccccc1OC`: the growth inhibition in experiment [1] (setting [7]) is 36%; in experiment [1] (setting [8]), 78% (active); in experiment [1] (at 50.0 µM), 51.6%; in experiment [2] (setting [7]) it was 35%; in experiment [2] (setting [8]), 87% (active); in experiment [2] (at 50.0 µM), 41%. In addition, the growth inhibition in experiment [3] (setting [7]) was 33%; in experiment [3] (setting [8]), 83% (active); in experiment [3] (at 50.0 µM) it was 42.2%; in experiment [4] (setting [7]), 20%; in experiment [4] (setting [8]), 62%; in experiment [4] (at 50.0 µM), 20.8%. The growth inhibition in experiment [5] (setting [7]) was 35%; in experiment [5] (setting [8]), 94% (active); in experiment [5] (at 50.0 µM), 32.1%; in experiment [6] (setting [7]), 38%; in experiment [6] (setting [8]), 84% (active); in experiment [6] (at 50.0 µM), 72.8% (active).
For `CCN(CC)CCCOC(=O)C(c1ccccc1)C1CCCCC1` (stereo not given), the growth inhibition is 4% in experiment [1] (setting [7]); 63% in experiment [1] (setting [8]); 88.5% (active) in experiment [1] (at 50.0 µM); 11% in experiment [2] (setting [7]); 71% (active) in experiment [2] (setting [8]); 67.5% in experiment [2] (at 50.0 µM). Moreover, the growth inhibition in experiment [3] (setting [7]) is 22%; in experiment [3] (setting [8]), 94% (active); in experiment [3] (at 50.0 µM), 90.7% (active); in experiment [4] (setting [7]), 13%; in experiment [4] (setting [8]), 41%; in experiment [4] (at 50.0 µM), 88.5% (active). Besides, the growth inhibition in experiment [5] (setting [7]) was 16%; in experiment [5] (setting [8]), 83% (active); in experiment [5] (at 50.0 µM) it was 94.1% (active); in experiment [6] (setting [7]), 41%; in experiment [6] (setting [8]), 97% (active); in experiment [6] (at 50.0 µM), 98% (active).
Turning to `CCOC(=O)c1ccc(NC(=O)O/N=C(/Cl)CCl)cc1`, the growth inhibition is -14% in experiment [1] (setting [7]); 99% (active) in experiment [1] (setting [8]); 41.2% in experiment [1] (at 50.0 µM); -5% in experiment [2] (setting [7]); 95% (active) in experiment [2] (setting [8]); 83.8% (active) in experiment [2] (at 50.0 µM). The growth inhibition in experiment [3] (setting [7]) was -22%; in experiment [3] (setting [8]) it was 50%; in experiment [3] (at 50.0 µM), 55.3%; in experiment [4] (setting [7]), -10%; in experiment [4] (setting [8]), 78% (active); in experiment [4] (at 50.0 µM) it was 57.2%. The growth inhibition in experiment [5] (setting [7]) is -16%; in experiment [5] (setting [8]) it was 43%; in experiment [5] (at 50.0 µM) it was 73.5% (active); in experiment [6] (setting [7]), -5%; in experiment [6] (setting [8]), 79% (active); in experiment [6] (at 50.0 µM), 69%.
For the compound `CCN(CC)CCCNc1c2c(Cl)cc(Cl)cc2nc2nc(=O)[nH]c(C)c12`, the growth inhibition in experiment [1] (setting [7]) was 9%; in experiment [1] (setting [8]), 12%; in experiment [1] (at 50.0 µM) it was 8.75%; in experiment [2] (setting [7]), 8%; in experiment [2] (setting [8]), 16%; in experiment [2] (at 50.0 µM) it was 0.9%. The growth inhibition was -28% in experiment [3] (setting [7]); 6% in experiment [3] (setting [8]); 8.8% in experiment [3] (at 50.0 µM); -13% in experiment [4] (setting [7]); 4% in experiment [4] (setting [8]); 39% in experiment [4] (at 50.0 µM). Besides, the growth inhibition was -19% in experiment [5] (setting [7]); 8% in experiment [5] (setting [8]); 34.5% in experiment [5] (at 50.0 µM); 7% in experiment [6] (setting [7]); 17% in experiment [6] (setting [8]); 42.2% in experiment [6] (at 50.0 µM).
